According to the supplement of paper PMC9942566:
Counter-ions that a name gives are not always drawn. ± gives the standard deviation of the averaged measurements.

These compounds were tested on Serratia marcescens K904 PosmB-luxCDABE reporter (pMQ747) (assay: PosmB-lux reporter fold induction (RLU/OD600 relative to no-compound control), highest over Biolog concentrations; higher = stronger reporter activation). Conditions: ΔrcsB mutant CMS5177; 4 h.
Description: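 Serratia marcescens K904 (wild type) or its isogenic ΔrcsB mutant, carrying the Rcs-dependent PosmB-luxCDABE reporter plasmid pMQ747, was grown in LB at OD600 0.1 in Biolog Phenotype MicroArray plates PM11-20 for 4 h at 30-32°C. Each compound is present at 3-4 proprietary concentrations (not stated); per the Fig. S1 legend the value given is the highest fold over those wells. Three independent trials.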

| Compound | PosmB-lux reporter fold induction |
| --- | --- |
| O=C(OC[C@H]1O[C@@H](OC(=O)c2cc(O)c(O)c(OC(=O)c3cc(O)c(O)c(O)c3)c2)[C@H](OC(=O)c2cc(O)c(O)c(OC(=O)c3cc(O)c(O)c(O)c3)c2)[C@@H](OC(=O)c2cc(O)c(O)c(OC(=O)c3cc(O)c(O)c(O)c3)c2)[C@@H]1OC(=O)c1cc(O)c(O)c(OC(=O)c2cc(O)c(O)c(O)c2)c1)c1cc(O)c(O)c(OC(=O)c2cc(O)c(O)c(O)c2)c1 [tannic acid] (Biolog plate: PM17, well positions: F9-12) | 0.888 ± 0.24 |
| CCCCCCCCCCCC[N+](C)(C)C [Dodecyltrimethyl ammonium bromide] (Biolog plate: PM12, well positions: H9-12) | 1.97 ± 0.62 |
| CCS(=O)(=O)CCn1c([N+](=O)[O-])cnc1C [tinidazole] (Biolog plate: PM18, well positions: F5-8) | 1 ± 0.3 |
| CN(C)[C@@H]1C(O)=C(C(N)=O)C(=O)[C@@]2(O)C(O)=C3C(=O)c4c(O)ccc(Cl)c4[C@@H](O)[C@H]3C[C@@H]12 [Demeclocycline] (Biolog plate: PM11, well positions: D5-8) | 1.59 ± 0.14 |
| O=C(O)c1cn(C2CC2)c2cc(N3CCNCC3)c(F)cc2c1=O [ciprofloxacin] (Biolog plate: PM20, well positions: D5-8) | 1.49 ± 0.33 |
| c1ccc(-c2ccccn2)nc1 [2,2'-Dipyridyl] (Biolog plate: PM13, well positions: B5-8) | 1.71 ± 1.3 |
| CN[C@@H]1[C@H](O[C@H]2[C@H](O[C@H]3[C@H](O)[C@@H](O)[C@H](N=C(N)N)[C@@H](O)[C@@H]3N=C(N)N)O[C@@H](C)[C@]2(O)C=O)O[C@@H](CO)[C@H](O)[C@H]1O [streptomycin] (Biolog plate: PM16, well positions: E1-4) | 1.98 ± 0.69 |
| C1COCCOCCOCCOCCOCCO1 [18-crown-6 ether] (Biolog plate: PM20, well positions: D9-12) | 1.53 ± 0.55 |
| COc1ccc(C[C@H](N)C(=O)N[C@H]2[C@@H](O)[C@H](n3cnc4c(N(C)C)ncnc43)O[C@@H]2CO)cc1 [Puromycin] (Biolog plate: PM15, well positions: F9-12) | 3.56 ± 1.7 |
| CCN(CC)CC(=O)Nc1c(C)cccc1C [lidocaine] (Biolog plate: PM18, well positions: D9-12) | 0.721 ± 0.15 |
| N=C(N)N [Guanidine hydrochloride] (Biolog plate: PM15, well positions: A5-8) | 2.09 ± 0.16 |
| CC[C@H]1OC(=O)[C@H](C)[C@@H](O[C@H]2C[C@@](C)(OC)[C@@H](O)[C@H](C)O2)[C@H](C)[C@@H](O[C@@H]2O[C@H](C)C[C@H](N(C)C)[C@H]2O)[C@](C)(O)C[C@@H](C)C(=O)[C@H](C)[C@@H](O)[C@]1(C)O [Erythromycin] (Biolog plate: PM11, well positions: F5-8) | 1.46 ± 0.041 |
| CC1(C)S[C@@H]2[C@H](NC(=O)[C@H](N)c3ccccc3)C(=O)N2[C@H]1C(=O)O [Ampicillin] (Biolog plate: PM13, well positions: A2-4) | 1.06 ± 0.25 |
| CO[C@@H]1[C@@H](OC(N)=O)[C@@H](O)[C@H](Oc2ccc3c(O)c(NC(=O)c4ccc(O)c(CC=C(C)C)c4)c(=O)oc3c2C)OC1(C)C [Novobiocin] (Biolog plate: PM12, well positions: D9-12) | 2.74 ± 1.3 |
| CCCCCCCC[N+](C)(CCCCCCCC)CCCCCCCC [methyltrioctyl-ammonium chloride] (Biolog plate: PM19, well positions: B1-4) | 2.23 ± 1.5 |
| O=P(O)(O)OP(=O)(O)O [sodium pyrophosphate decahydrate] (Biolog plate: PM18, well positions: A5-8) | 0.615 ± 0.16 |
| O=c1[nH]c(=O)n([C@H]2C[C@H](O)[C@@H](CO)O2)cc1C(F)(F)F [trifluorothymidine] (Biolog plate: PM18, well positions: B1-4) | 1.09 ± 0.28 |
| CN(C)CCCN1c2ccccc2Sc2ccc(Cl)cc21 [chlorpromazine] (Biolog plate: PM17, well positions: D9-12) | 1.63 ± 0.49 |
| CCn1cc(C(=O)O)c(=O)c2cc(F)c(N3CCNC(C)C3)c(F)c21 (stereo not given) [Lomefloxacin] (Biolog plate: PM11, well positions: B9-12) | 1.19 ± 0.24 |
| O=c1ccc2ccc(O)cc2o1 [umbelliferone] (Biolog plate: PM19, well positions: C5-8) | 0.964 ± 0.57 |

| Compound | PosmB-lux reporter fold induction |
| --- | --- |
| CO/N=C(\C(=O)N[C@@H]1C(=O)N2C(C(=O)O)=C(COC(N)=O)CS[C@H]12)c1ccco1 [Cefuroxime] (Biolog plate: PM13, well positions: D1-4) | 1.42 ± 0.51 |
| O=C1C=C(O)C(=O)c2ccccc21 [lawsone] (Biolog plate: PM19, well positions: E9-12) | 1.14 ± 0.35 |
| Cc1ncc([N+](=O)[O-])n1CC(O)CCl (stereo not given) [ornidazole] (Biolog plate: PM20, well positions: C9-12) | 1.59 ± 0.49 |
| S=c1nc[nH]c2nc[nH]c12 [6-Mercapto-purine] (Biolog plate: PM13, well positions: C1-4) | 1.22 ± 0.54 |
| Cc1ccc2c(Cl)cc(Cl)c(O)c2n1 [5,7-Dichloro-8-hydroxy-quinaldine] (Biolog plate: PM15, well positions: B9-12) | 1.27 ± 0.13 |
| N[C@@H]1CONC1=O [D-Cycloserine] (Biolog plate: PM15, well positions: B1-4) | 1.43 ± 0.18 |
| COc1cc(Cc2cnc(N)nc2N)cc(OC)c1OC [trimethoprim] (Biolog plate: PM16, well positions: B9-12) | 8.21 ± 3.9 |
| On1ccccc1=S [1-Hydroxy-pyridine-2-thione] (Biolog plate: PM14, well positions: C5-8) | 1.1 ± 0.053 |
| CN[C@@H]1[C@@H](O)[C@@H](O[C@@H]2[C@@H](O)[C@H](O[C@H]3OC(CN)=CC[C@H]3N)[C@@H](N)C[C@H]2N)OC[C@]1(C)O [Sisomicin] (Biolog plate: PM12, well positions: D1-4) | 1.29 ± 0.5 |
| C[C@H]1O[C@@H](n2cc(F)c(=O)[nH]c2=O)[C@H](O)[C@@H]1O [5-fluoro-5'-deoxyuridine] (Biolog plate: PM18, well positions: H1-4) | 1.75 ± 0.72 |
| CCN(CC)CCOC(=O)c1ccc(N)cc1 [Procaine] (Biolog plate: PM15, well positions: A2-4) | 1.04 ± 0.067 |
| CC[C@H]1OC(=O)C[C@@H](O)[C@H](C)[C@@H](O[C@@H]2O[C@H](C)[C@@H](O[C@H]3C[C@@](C)(O)[C@@H](O)[C@H](C)O3)[C@H](N(C)C)[C@H]2O)[C@@H](CC=O)C[C@@H](C)C(=O)/C=C/C(C)=C/[C@@H]1CO[C@@H]1O[C@H](C)[C@@H](O)[C@@H](OC)[C@H]1OC [Tylosin] (Biolog plate: PM13, well positions: H9-12) | 4.38 ± 1.6 |
| [Cl][Mn][Cl] [Manganese chloride] (Biolog plate: PM13, well positions: G5-8) | 1.41 ± 0.043 |
| CO[C@@H]1[C@@H](O[C@@H]2O[C@H](C)[C@@H](O[C@H]3C[C@@](C)(O)[C@@H](OC(=O)CC(C)C)[C@H](C)O3)[C@H](N(C)C)[C@H]2O)[C@@H](CC=O)C[C@@H](C)[C@@H](O)/C=C/C=C/C[C@@H](C)OC(=O)C[C@H]1OC(C)=O [josamycin] (Biolog plate: PM19, well positions: A2-4) | 9.66 ± 6.6 |
| C[C@@H]1O[C@@H]1P(=O)(O)O [Phosphomycin] (Biolog plate: PM16, well positions: A5-8) | 1.57 ± 0.24 |
| CN(C)[C@@H]1C(O)=C(C(=O)NCN2CCCC2)C(=O)[C@@]2(O)C(O)=C3C(=O)c4c(O)cccc4[C@@](C)(O)[C@H]3C[C@@H]12 [Rolitetracycline] (Biolog plate: PM13, well positions: D9-12) | 1.73 ± 0.11 |
| CC1=CC(=O)c2ccccc2C1=O [Menadione] (Biolog plate: PM15, well positions: G9-12) | 0.917 ± 0.14 |
| O=C(O)c1cc(O)c(O)c(O)c1 [gallic acid] (Biolog plate: PM19, well positions: A5-8) | 1.33 ± 0.48 |
| NC(=O)c1cc[n+](CC2=C(C(=O)[O-])N3C(=O)[C@@H](NC(=O)[C@@H](c4ccccc4)S(=O)(=O)O)[C@H]3SC2)cc1 [cefsulodin] (Biolog plate: PM17, well positions: H1-4) | 1.35 ± 0.096 |
| CC(=O)O[C@H]1C[C@@]2(C)[C@@H](C[C@@H](O)[C@H]3[C@@]4(C)CC[C@@H](O)[C@@H](C)[C@@H]4CC[C@@]32C)/C1=C(\CCC=C(C)C)C(=O)O [Fusidic acid] (Biolog plate: PM15, well positions: C5-8) | 1.43 ± 0.16 |
